Measurements: PubChem BioAssay AID504725 (Broad Institute, 2011)
Measured potencies and affinities stand elsewhere. Activity calls are given as the source filed them. The rule behind the calls is not given here.

molecular target: KSHV LANA C-terminal domain (residues 932-1162) binding to LBS DNA (UniProt O40947); assay: KSHV LANA DNA-binding disruption – biochemical, fluorescence polarization, cherry-picked samples, dose response (AID 504725); settings: MBP-C-LANA / FAM-LBS DNA fluorescence polarization, percent change from plate compound-well median; series mostly up to 35 µM

outcome, inactive:
O=C(Nc1ccc2c(c1)OCO2)N1CCCc2ccccc21
Cc1c(NC(=O)CCC2CCCCC2)cc(C(=O)N2CCOCC2)cc1[N+](=O)[O-]
NNC(=O)CC1=NNC(=O)C1
COc1ccccc1CNC(=O)CCS(=O)(=O)c1cccs1
CC(Sc1nc(-c2ccco2)nc2c1c(=O)n(C)c(=O)n2C)C(=O)O (stereo not drawn)
O=C(C1CCCO1)N1CCN(c2ncccn2)CC1 (stereo not drawn)
O=C1c2ccccc2C(=O)N1Cc1ccc2c(c1)OCO2
O=C(CN1CCN(C(=O)CNC(=O)c2ccc3c(c2)OCO3)CC1)Nc1ccc(F)cc1
COc1ccc(-c2cc(C(=O)N(C)CCc3ccc(OC)c(OC)c3)c3ccccc3n2)cc1
CC(Sc1ncccn1)C(=O)NNC(=O)c1cccc(Cl)c1 (stereo not drawn)
Nc1nc(C(F)(F)F)cc(=O)[nH]1
Brc1ccc(-c2noc(COc3ccc4c(c3)CCC4)n2)o1
O=C(NCCCO)c1ccc2nc(-c3ccco3)c(-c3ccco3)nc2c1
O=C1c2ccccc2C(Nc2ccc3c(c2)OCCO3)N1Cc1ccc2c(c1)OCO2 (stereo not drawn)
COC(=O)c1cccc(COC(=O)c2ccccc2NC(=O)c2ccco2)c1
CCC(Sc1ncccc1C(=O)O)C(=O)N1CCCC1 (stereo not drawn)
Cc1cc(Cl)ccc1N1C(=O)CC(NNC(=O)c2cccnc2)C1=O (stereo not drawn)
CCCc1nnc(NC(=O)CCC(=O)NCc2ccc(OC)cc2)s1
Cc1nn(CC(=O)c2ccc(Br)s2)c(C)c1[N+](=O)[O-]
COc1cccc(OCCNc2ccc([N+](=O)[O-])cn2)c1
Cc1ccc(C(=O)CCC(=O)Nc2ncccc2C)cc1
COc1ccc(NC(=O)COC(=O)c2c(-c3ccccc3)noc2C)cc1
CC(=O)Nc1ccc(S(=O)(=O)Nc2ccccc2N2CCOCC2)cc1
COc1cc(SC)ccc1C(=O)OCC(=O)N1CCN(C(C)=O)CC1
Cc1ccc(-c2nnc(-c3ccc(NC(=O)c4ccco4)cc3)o2)cc1
CCN(CC)C(=S)SC1CCCCN(C(=O)c2ccccc2)C1=O (stereo not drawn)
CCOC(=O)C1C2C=CC3(CN(c4cccc(Cl)c4)C(=O)C13)O2 (stereo not drawn)
COc1cc(CN2CC(=O)N(c3cc(Cl)ccc3C)C2=S)cc(OC)c1OC
Cc1c(C)n(Cc2ccccc2)c2ncnc(Cl)c12
Nc1nc(SCC(=O)N2CCCCC2)[nH]c(=O)c1NC(=O)c1cccs1
CCN(CC)C(=O)C1c2ccccc2Oc2ccccc21
COc1ccc2[nH]c3c(C)c4cc[n+](C)cc4c(C)c3c2c1
O=C(CCN1C(=O)/C(=C/c2ccco2)SC1=S)Nc1ccc(C(=O)O)c(O)c1
Cc1ccsc1/C=N/NC(=O)Cc1ccc(Cl)cc1
O=C(O)/C=C/C(=O)Nc1ccc(Cc2ccc(NC(=O)/C=C/C(=O)O)cc2)cc1
O=S(=O)(O)c1cc(O)c2cc(Nc3ccccc3)ccc2c1
Nc1c(-c2ccccn2)cnn1-c1nc(-c2ccc(F)cc2)cs1
C=C1c2cccc(O)c2C(O)=C2C(=O)[C@]3(O)C(O)=C(C(N)=O)C(=O)[C@@H](N(C)C)[C@@H]3[C@@H](O)[C@H]12
